For 99 compounds, inhibition results are on record in PubChem BioAssay AID372 (MTDP, 2006).

The whole screen tested about 100,000 compounds, of which about 770 (0.77%) were called active. The sample as a whole holds a higher share of actives than the screen did. Unmarked numbers belong to inactive results. Cut-off read from the data, not from the text of the source: active = inhibition above about 50%; inactive = the rest.

The experiment deals with Gag-Pol polyprotein (Human immunodeficiency virus type 1 group M subtype B (isolate HXB2)) (UniProt P04585). As to the kind of experiment: RNase H inhibition, HIV 1 Gag Pol polyprotein, FRET biochemical assay, screening (AID 372). To be noted: HIV-1 RT RNase H, FRET RNA/DNA substrate fluorescence; at 10 µM; active compounds read high.
Consider `CCOc1ccc(C(=O)Nc2ccc(Br)cn2)cc1Cl`, for which the inhibition (in general, the percentage by which the read-out fell short of the control) was 4%.

For the compound `O=C(c1cccs1)N1CCN(c2ccc([N+](=O)[O-])cc2)CC1`, the inhibition is 4%.

`COc1cccc(OCCn2cc(C=C3C(=O)NC(=O)NC3=O)c3ccccc32)c1`: the inhibition was 12%.

Turning to `CCCCNCCCCCOc1ccccc1C(C)C`, the inhibition is 5%.

As for `COc1cccc2cc(C(=O)O)c(=O)oc12`, the inhibition was 6%.

In the case of `Cc1ccc(NC(=S)NC(=O)c2ccccc2Cl)cc1C`, the inhibition is 11%.

Regarding `COC(=N)/C(C#N)=C/c1c(O)n(-c2c(Cl)cccc2Cl)c2ccccc12`, the inhibition was 1%.

Turning to `Cn1c(=O)c2[nH]c(N/N=C(/C#N)C(N)=O)nc2n(C)c1=O`, the inhibition was 8%.

For the compound `O=C(Nc1ccc2nn(-c3ccccc3)nc2c1)c1ccc([N+](=O)[O-])cc1`, the inhibition was 12%.

Consider `COc1ccc(C2CC(=O)C=C(Nc3ccccc3N)C2)cc1OC` (centres undefined), for which the inhibition is 10%.

Consider `COc1ccc(CCNC(=O)C(=O)Nc2ccccc2)cc1`, for which the inhibition was 11%.

For `COc1ccc(NC(=O)C(=O)NCc2ccc(Cl)cc2)cc1`, the inhibition was 52% (active).

With `CCOc1ccc(C(=O)NC(=S)Nc2ccc3oc(-c4cccnc4)nc3c2)cc1[N+](=O)[O-]`, the inhibition was 4%.

Consider `Cc1ccccc1COc1ccc(C=C2C(=O)NC(=S)NC2=O)cc1`, for which the inhibition was 60% (active).

Take `COCCCNC(=O)CN(c1ccc(OC)cc1OC)S(C)(=O)=O`: the inhibition was 9%.

Regarding `O=C1CS/C(=N/N=C/c2ccc(-c3ccc(Cl)cc3)o2)N1`, the inhibition was 21%.

Regarding `Cc1ccccc1N1C(=O)/C(=C\c2ccco2)C(=O)N(c2ccccc2)C1=S`, the inhibition is 49%.

Take `COc1ccccc1N1CCN(/N=C/C=C\c2ccco2)CC1`: the inhibition was 8%.

Turning to `CC1(C)Cc2cc3c(=O)[nH]c(=S)[nH]c3nc2CO1`, the inhibition was 0%.

As to `c1cc2ccc3ccc(CN4CCOCC4)c4ccc(c1)c2c34`, the inhibition is 0%.

Turning to `COc1ccc(C(=O)/C=C/c2ccc(NC(=O)c3ccc(I)cc3)cc2)cc1`, the inhibition is 60% (active).

Consider `COC(=O)c1c(C)oc2cc(Br)c(OC(=O)c3cccc([N+](=O)[O-])c3)cc12`, for which the inhibition was 0%.

For `CCOC(=O)C1=C(C)N=c2s/c(=C\c3ccc(-c4ccc(C)c([N+](=O)[O-])c4)o3)c(=O)n2C1c1ccc(OC)cc1` (centres undefined), the inhibition was 21%.

Consider `O=C(COc1ccc([N+](=O)[O-])cc1)Nc1ccc2oc(-c3ccccc3F)nc2c1`, for which the inhibition is 49%.

Regarding `C#CCOc1ccc(C=C2C(=O)N(C)C(=S)N(C)C2=O)cc1Br`, the inhibition is 21%.

In the case of `O=C(NC(=S)Nc1ccc2oc(-c3cc(Cl)ccc3Cl)nc2c1)c1cccc(F)c1`, the inhibition is 18%.

For the compound `Cc1ccc(-n2nc3cc(C)c(NC(=O)c4ccc([N+](=O)[O-])cc4Cl)cc3n2)cc1`, the inhibition was 0%.

Regarding `CC(=O)c1ccc(N2CCN(C(=O)c3cc(F)c(F)cc3Cl)CC2)c(F)c1`, the inhibition is 7%.

As for `CCN(CC)c1ccc(-n2c(O)c(C3=c4ccccc4=NC3=O)sc2=S)cc1`, the inhibition is 50% (active).

For the compound `O=C(COc1ccc(Cl)cc1Cl)Nc1ccc(NC(=O)COc2ccc(Cl)cc2Cl)cc1`, the inhibition was 52% (active).

On to `Cc1ccc2nc(-c3ccc(NC(=O)c4ccc5ccccc5c4)cc3)oc2c1`, for which the inhibition was 59% (active).

As for `CCOC(=O)C1=C(C)N=c2s/c(=C\c3ccc(-c4ccc(Cl)cc4Cl)o3)c(=O)n2C1c1ccc(C)cc1` (centres undefined), the inhibition was 5%.

In the case of `Cc1c(N2C(=O)/C(=C/c3cccc([N+](=O)[O-])c3)SC2=S)c(=O)n(-c2ccccc2)n1C`, the inhibition is 13%.

With `C/C(=N/NC(=O)c1ccc2c(c1)OCO2)c1ccc(Br)s1`, the inhibition is 13%.

As for `COc1ccc(Br)cc1C(=O)NC(=S)Nc1ccc(Cl)cn1`, the inhibition is 53% (active).

For the compound `O=C1S/C(=C/c2cccc(O)c2)C(=O)N1c1ccccc1`, the inhibition is 24%.

On to `O=C1C=CC(=O)N1c1ccc(-c2cc(-c3ccccc3)nc(-c3ccc(N4C(=O)C=CC4=O)cc3)n2)cc1`, for which the inhibition is 54% (active).

`COc1cc(C(=O)Nc2ccc(Cc3ccncc3)cc2)cc(OC)c1OC`: the inhibition is 56% (active).

For the compound `N#C/C(=C/c1ccc(Sc2ccccc2)o1)C(=O)NCc1ccccc1`, the inhibition is 25%.

For `O=C(COc1ccc(Cl)cc1)Nc1ncc(S(=O)(=O)c2ccc([N+](=O)[O-])cc2)s1`, the inhibition was 12%.

With `Cc1coc2cc3oc(=O)cc(C)c3cc12`, the inhibition was 7%.

For the compound `COc1ccc(C2CC(=O)C3=C(C2)NC(C)=C(C(=O)OCCOc2ccccc2)C3c2cccc(Br)c2)cc1` (centres undefined), the inhibition is 6%.

`COC(=O)c1cc(NC(=S)NC(=O)c2ccc(C)cc2)cc(C(=O)OC)c1`: the inhibition was 54% (active).

For `COC(=O)C1=C(C)N(C)C(=O)/C1=C\c1ccco1`, the inhibition was 11%.

With `O=C1NC(=O)N(Cc2ccco2)C(=O)/C1=C/c1ccc(OCCOc2ccccc2)cc1`, the inhibition is 13%.

Consider `Cc1cc(C)c2nc3s/c(=C\c4cccc([N+](=O)[O-])c4)c(=O)n3c2c1`, for which the inhibition was 10%.

Consider `CC(C)(C)c1cc(/C=N/NC(=O)c2ccccc2O)cc(C(C)(C)C)c1O`, for which the inhibition is 25%.

For `CC(C)(C)c1ccc(S(=O)(=O)N=C2C=CC(=O)C=C2)cc1`, the inhibition is 20%.

`COc1cc(C(=O)O)c(-n2c(C)ccc2C)cc1OC`: the inhibition is 13%.

Regarding `O=C(NN=C1CCCCC1)C(=O)Nc1ccc(F)cc1`, the inhibition was 8%.

In the case of `O=c1c(O)c(-c2ccc(O)c(O)c2)oc2cc(O)cc(O)c12`, the inhibition is 73% (active).

With `CCCOC(=O)CSc1nc(C)cc(C)c1C#N`, the inhibition is 10%.

Consider `COc1cc(/C=N/c2sc3c(c2C#N)CCCC3)cc(Br)c1O`, for which the inhibition is 15%.

In the case of `COc1ccc(C2CC(C(F)(F)F)n3nc(C(=O)Nc4cc(OC)c(Cl)cc4OC)c(Cl)c3N2)cc1` (centres undefined), the inhibition is 14%.

Take `O=C(N/N=C/c1ccc(Cl)c([N+](=O)[O-])c1)c1cc(O)cc(O)c1`: the inhibition is 3%.

Consider `COc1ccc(CC(=O)Nc2ccc(Br)cc2F)cc1OC`, for which the inhibition was 12%.

With `Cc1ccc(-n2nc3cc(C)c(NC(=O)c4ccccc4[N+](=O)[O-])cc3n2)cc1`, the inhibition is 15%.

As to `CCN(CC)c1ccc2cc(-c3nnc(NCc4ccc(F)cc4)s3)c(=O)oc2c1`, the inhibition was 0%.

With `O=C(NC(=S)Nc1ccc2oc(-c3ccc(Cl)cc3)nc2c1)c1ccc(F)cc1`, the inhibition is 57% (active).

Take `Cc1ccc(NC(=O)c2c(NC(=O)C(F)(F)F)sc3c2CCC3)c(C)c1`: the inhibition was 13%.

As for `COc1ccc(N2C(=O)/C(=C\c3ccc([N+](=O)[O-])o3)C(=O)NC2=S)cc1`, the inhibition was 43%.

For the compound `CCN1C(=O)/C(=C\c2ccc(O)c(OC)c2)SC1=S`, the inhibition is 36%.

With `COc1ccc(Br)cc1CNC12CC3CC(CC(C3)C1)C2`, the inhibition is 6%.

Turning to `O=C(Nc1ccccc1)c1ccc2c(c1)C(=O)N(c1cccc(N3C(=O)c4ccc(C(=O)Nc5ccccc5)cc4C3=O)n1)C2=O`, the inhibition is 8%.

Turning to `Cc1ccc(C(=O)Oc2ccc(Cl)cc2C)cc1`, the inhibition was 2%.

Take `COc1ccc(/C=C/C(=O)N2c3ccc(C)cc3-c3c(ssc3=S)C2(C)C)cc1`: the inhibition is 20%.

`Cc1cccc(N2CCN(C(=O)c3ccc(Br)cc3)CC2)c1C`: the inhibition is 18%.

With `COC(=O)C1=C(C)N(Cc2ccccc2)C(=O)/C1=C\c1ccccc1Cl`, the inhibition is 51% (active).

Take `COc1ccccc1-c1c(C(F)(F)F)oc2c(CN(C)C)c(O)ccc2c1=O`: the inhibition is 24%.

Consider `Cc1cc(C)c2oc(-c3cccc(NC(=O)Cc4ccc(Cl)cc4)c3)nc2c1`, for which the inhibition is 25%.

With `Cc1sc(NC(=O)c2ccccc2C(=O)O)c(C#N)c1C`, the inhibition is 3%.

As for `CCOc1ccc(C(=O)Nc2ccc(-c3nc4cc(C)ccc4o3)cc2)cc1Cl`, the inhibition is 12%.

In the case of `COc1ccc(CNC(=O)C(=O)Nc2cc(C)ccc2OC)cc1`, the inhibition is 30%.

Turning to `CC(=O)Oc1ccc(C(=O)Nc2cccc(C(=O)O)c2C)cc1`, the inhibition is 55% (active).

With `Cc1cc(C)c(/C(O)=C/c2nc3ccccc3oc2=O)c(C)c1`, the inhibition is 0%.

With `CCc1ccc(NC(=O)C(CC)c2ccccc2)cc1` (centres undefined), the inhibition is 44%.

Take `CN1C(=O)NC(=O)/C(=C/c2ccc(-c3ccc([N+](=O)[O-])cc3Cl)o2)C1=O`: the inhibition was 55% (active).

Take `Cc1ccc(C(=O)c2cccc(C(=O)c3ccc(C)cc3)c2)cc1`: the inhibition was 7%.

Regarding `CCOc1cc(/C=C2/SC(=S)NC2=O)cc([N+](=O)[O-])c1OCCCOc1ccc(Cl)cc1`, the inhibition is 27%.

On to `COc1ccc(-c2cccc(=O)o2)cc1`, for which the inhibition was 0%.

Take `O=C1NC(=S)S/C1=C\c1cc([N+](=O)[O-])ccc1OCCOc1ccccc1Cl`: the inhibition is 55% (active).

For `COc1ccccc1CC(=O)Nc1cccc(Br)c1`, the inhibition was 67% (active).

On to `CCOC(=O)c1c[nH]c2ccc(Cl)cc2c1=O`, for which the inhibition was 14%.

Regarding `NS(=O)(=O)c1ccc(Nc2nc(-c3ccccn3)cs2)cc1`, the inhibition is 3%.

With `COc1ccc(C(=O)NC(=S)Nc2ccc3oc(-c4ccccc4)nc3c2)cc1Br`, the inhibition is 47%.

Regarding `N#CC1=C(N)OC2=C(C(=O)CC(c3ccccc3)C2)C1c1coc2ccccc2c1=O` (centres undefined), the inhibition is 4%.

As to `COc1ccc(NC(=O)c2sc3cc(C)ccc3c2Cl)c(OC)c1`, the inhibition is 3%.

On to `Cc1ccc2nc(-c3ccc(NC(=S)NC(=O)c4ccccc4)cc3)sc2c1`, for which the inhibition is 6%.

Turning to `CCOc1ccc(N2C(=O)NC(=O)/C(=C\c3ccccc3)C2=O)cc1`, the inhibition is 0%.

Take `C=CCc1cccc2cc(C(=O)N3CCCCC3)c(=O)oc12`: the inhibition was 1%.

`O=C(CNC(=O)c1ccccc1)OCC(=O)c1ccc(Cl)cc1`: the inhibition was 3%.

On to `COc1ccc(-n2nc3cc(C)c(NC(=O)c4ccc([N+](=O)[O-])cc4)cc3n2)cc1`, for which the inhibition was 10%.

On to `CCN1C(=O)/C(=C/c2cc(Cl)cc(Cl)c2OCCOc2ccccc2OC)SC1=S`, for which the inhibition is 7%.

On to `CCOc1ccc(C2=CC(=O)C(c3ccccc3)CC2)cc1` (centres undefined), for which the inhibition is 22%.

For the compound `COc1cc(/C=N/n2cnnc2)ccc1OCCSc1ccc(C)cc1`, the inhibition is 15%.

As for `Cc1cccc(C2C(=O)c3ccccc3C2=O)c1C`, the inhibition was 13%.

In the case of `CCN(CC)c1ccc(/C=N/NC(=O)CCC(=O)Nc2cccc(Cl)c2C)c(O)c1`, the inhibition is 6%.

As to `C=CC(=O)NC1(CCC)CCCCC1`, the inhibition is 11%.

With `O=C1C(Cl)=CC(=NS(=O)(=O)c2ccccc2)C=C1Br`, the inhibition is 26%.
